From PubChem BioAssay (Tox21)
“And” between values parts separate entries of the source, which are not always exact repeats. Equal values may be shown once. Results filed as inconclusive are left out. A call without a number means that no potency is given here. Some structures have more than one record in an assay (separate samples or runs), and their calls can disagree. The source made the active and inactive calls. Calls come from the whole dose curve; as a rule, active = well fitted curve in the direction sought with a large enough effect in the repeat runs; inconclusive = weak or mixed curves; inactive = no such curve, though single readings can be large; an effect the other way counts as inactive or inconclusive.

How the values were obtained:
[1] = target: Cytochrome P450 2C9 (Homo sapiens) (UniProt P11712); assay: Cytochrome P450 Family 2 Subfamily C Member 9 (CYP2C9) small molecule antagonists: luciferase reporter qHTS assay (AID 1671198)
Outline: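 P450-Glo proluciferin substrate with CYP2C9 enzyme; 10 min RT preincubation, then NADPH regeneration 1 h at 37C; luciferin detection reagent 20 min RT, luminescence in relative luminescence units.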

[2] = target: Cytochrome P450 1A2 (Homo sapiens) (UniProt P05177); assay: Cytochrome P450 Family 1 Subfamily A Member 2 (CYP1A2) small molecule antagonists: luciferase reporter qHTS assay (AID 1671199)
Outline: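 Luminescence from luciferin formed by CYP1A2 from a proluciferin substrate, read 20 min after detection reagent. Compound was pre-incubated 10 min with enzyme-substrate, and reaction started with NADPH regeneration solution for 1 h at room temperature; furafylline control.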

[3] = target: Voltage-gated inwardly rectifying potassium channel KCNH2 (Homo sapiens) (UniProt Q12809); assay: Human Ether-a-go-go-Related Gene (hERG) channel small molecule antagonists: fluorescence cell-based qHTS assay (AID 1671200)
Outline: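 U2OS cells expressing the channel were plated at 1000 cells/well, incubated overnight at 37 C, then loaded with FluxOR II thallium-sensitive dye for 1 h at room temperature in the dark, with a further 10 min at room temperature before stimulation.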

[4] = target: Cytochrome P450 3A4 (Homo sapiens) (UniProt P08684); assay: Cytochrome P450 Family 3 Subfamily A Member 4 (CYP3A4) small molecule antagonists: luciferase reporter qHTS assay (AID 1671201)
Outline: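 P450-Glo CYP3A4 system with proluciferin substrate; compounds preincubated 10 min RT with enzyme-substrate mix, then NADPH regeneration added for 1 h RT. Detection reagent 20 min, luminescence read as relative luminescence units.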
Note: nearly all actives have a fitted effect of over 50% in size.
Potency is the fitted concentration of half-maximal effect.

Cytochrome P450 2C9 (Homo sapiens), sequence (P11712 whole entry, looked up): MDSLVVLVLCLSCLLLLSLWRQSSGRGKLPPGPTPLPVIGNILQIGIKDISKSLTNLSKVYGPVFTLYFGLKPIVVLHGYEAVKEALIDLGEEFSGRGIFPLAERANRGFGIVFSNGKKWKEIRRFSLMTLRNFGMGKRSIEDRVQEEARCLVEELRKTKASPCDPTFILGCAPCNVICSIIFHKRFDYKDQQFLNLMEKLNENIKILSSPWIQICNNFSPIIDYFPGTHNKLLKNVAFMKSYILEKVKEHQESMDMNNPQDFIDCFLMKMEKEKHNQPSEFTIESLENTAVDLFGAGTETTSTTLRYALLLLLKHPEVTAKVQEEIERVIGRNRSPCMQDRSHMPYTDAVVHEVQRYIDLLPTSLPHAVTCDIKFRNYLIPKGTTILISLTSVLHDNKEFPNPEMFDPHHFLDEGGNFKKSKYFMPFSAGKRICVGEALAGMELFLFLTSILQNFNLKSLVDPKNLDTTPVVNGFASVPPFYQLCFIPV
Cytochrome P450 3A4 (Homo sapiens), sequence (P08684 whole entry, looked up): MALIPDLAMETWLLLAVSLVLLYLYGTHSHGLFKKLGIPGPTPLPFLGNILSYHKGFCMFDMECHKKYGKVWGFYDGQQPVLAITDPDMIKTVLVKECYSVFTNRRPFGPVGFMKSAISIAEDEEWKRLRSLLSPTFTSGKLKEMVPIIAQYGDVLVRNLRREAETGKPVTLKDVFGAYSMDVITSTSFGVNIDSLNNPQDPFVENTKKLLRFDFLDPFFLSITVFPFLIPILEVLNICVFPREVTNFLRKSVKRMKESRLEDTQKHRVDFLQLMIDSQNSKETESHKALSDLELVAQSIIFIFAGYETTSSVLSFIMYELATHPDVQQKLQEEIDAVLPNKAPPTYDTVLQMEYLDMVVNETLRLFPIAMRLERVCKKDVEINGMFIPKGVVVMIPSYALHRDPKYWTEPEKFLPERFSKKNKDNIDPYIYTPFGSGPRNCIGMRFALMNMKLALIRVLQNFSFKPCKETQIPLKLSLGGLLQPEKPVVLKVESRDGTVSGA
Cytochrome P450 1A2 (Homo sapiens), sequence (P05177 whole entry, looked up): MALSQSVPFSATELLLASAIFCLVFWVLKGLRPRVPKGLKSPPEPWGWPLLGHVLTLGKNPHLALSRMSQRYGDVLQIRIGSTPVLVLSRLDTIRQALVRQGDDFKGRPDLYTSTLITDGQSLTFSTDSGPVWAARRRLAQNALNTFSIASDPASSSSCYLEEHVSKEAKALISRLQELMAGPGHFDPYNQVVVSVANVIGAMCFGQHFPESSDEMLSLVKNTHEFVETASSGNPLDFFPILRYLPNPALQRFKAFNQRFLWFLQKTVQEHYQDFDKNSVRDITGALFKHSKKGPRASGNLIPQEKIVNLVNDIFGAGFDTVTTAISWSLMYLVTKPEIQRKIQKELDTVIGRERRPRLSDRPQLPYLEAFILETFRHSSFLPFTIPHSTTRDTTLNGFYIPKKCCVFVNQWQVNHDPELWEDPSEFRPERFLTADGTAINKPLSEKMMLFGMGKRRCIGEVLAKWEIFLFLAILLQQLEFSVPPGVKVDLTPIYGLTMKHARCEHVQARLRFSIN
Voltage-gated inwardly rectifying potassium channel KCNH2 (Homo sapiens), sequence (Q12809 whole entry, looked up): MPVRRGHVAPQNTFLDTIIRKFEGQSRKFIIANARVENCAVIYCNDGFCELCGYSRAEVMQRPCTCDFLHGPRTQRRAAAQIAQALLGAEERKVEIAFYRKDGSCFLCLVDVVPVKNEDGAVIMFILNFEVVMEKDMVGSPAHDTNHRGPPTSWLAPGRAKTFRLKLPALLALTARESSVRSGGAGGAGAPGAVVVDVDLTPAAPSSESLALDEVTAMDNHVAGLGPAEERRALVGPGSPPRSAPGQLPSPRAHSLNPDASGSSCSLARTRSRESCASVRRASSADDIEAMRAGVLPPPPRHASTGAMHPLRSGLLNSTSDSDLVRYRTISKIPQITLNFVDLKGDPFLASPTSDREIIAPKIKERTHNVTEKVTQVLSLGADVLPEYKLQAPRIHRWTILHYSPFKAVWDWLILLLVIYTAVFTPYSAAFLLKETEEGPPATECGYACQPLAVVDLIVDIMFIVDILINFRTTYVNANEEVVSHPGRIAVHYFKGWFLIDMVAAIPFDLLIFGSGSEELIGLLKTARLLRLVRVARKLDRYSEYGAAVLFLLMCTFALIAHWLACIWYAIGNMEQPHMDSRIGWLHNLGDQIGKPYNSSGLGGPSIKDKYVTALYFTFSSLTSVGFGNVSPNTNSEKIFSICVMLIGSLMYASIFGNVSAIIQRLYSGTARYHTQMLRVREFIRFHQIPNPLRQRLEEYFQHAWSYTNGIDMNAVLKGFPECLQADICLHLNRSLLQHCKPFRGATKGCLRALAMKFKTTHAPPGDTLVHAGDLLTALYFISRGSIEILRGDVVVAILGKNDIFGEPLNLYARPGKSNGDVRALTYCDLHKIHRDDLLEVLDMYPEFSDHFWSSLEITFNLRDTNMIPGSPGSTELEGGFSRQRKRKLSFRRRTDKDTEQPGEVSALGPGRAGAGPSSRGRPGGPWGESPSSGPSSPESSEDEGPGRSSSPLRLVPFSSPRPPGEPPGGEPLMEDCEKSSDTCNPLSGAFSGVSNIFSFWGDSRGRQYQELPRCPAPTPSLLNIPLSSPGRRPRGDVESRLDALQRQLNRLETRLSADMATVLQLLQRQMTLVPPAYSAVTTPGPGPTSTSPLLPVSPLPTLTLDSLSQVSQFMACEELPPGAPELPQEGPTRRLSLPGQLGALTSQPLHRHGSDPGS

Structure (SMILES) | Potency [1] | Potency [2] | Potency [3] | Potency [4]
CCCCCC1C(=O)CCC1CC(=O)OC (configuration not stated) | 24.9 µM (active) and 31.7 µM (active) | 28 µM (active) and 28.3 µM (active) | inactive | inactive
COc1ccc(-c2coc3cc(O)cc(O)c3c2=O)cc1 |  | 32 µM (active) and 35.6 µM (active) | inactive | 20.2 µM (active) and 35.6 µM (active)
CC(=O)[C@H]1CC[C@H]2[C@@H]3CC=C4C[C@@H](O)CC[C@]4(C)[C@H]3CC[C@]12C |  | inactive | inactive | inactive
O=S1(=O)CCCO1 | inactive |  | inactive | inactive
CN(Cc1cnc2nc(N)nc(N)c2n1)c1ccc(C(=O)N[C@@H](CCC(=O)O)C(=O)O)cc1 |  | inactive | inactive | inactive
C[C@]12CC[C@@H]3c4ccc(O)cc4CC[C@H]3[C@@H]1CC[C@@H]2O | inactive |  |  | inactive
OCCNCCO |  |  | inactive | inactive
Nc1ccc(O)c(N)c1 | 35.3 µM (active) and 71 µM (active) |  | inactive | 63.3 µM (active)
C=CC(C)(O)CCC=C(C)C (configuration not stated) |  | inactive | inactive | inactive
[O-]/[N+](=N\O)c1ccccc1 |  | 22.2 µM (active) and 25.2 µM (active) | inactive | inactive
CC(C)(C)c1cccc(C(C)(C)C)c1O |  | 39 µM (active) and 63.3 µM (active) | 24 µM (active) | inactive
C[N+](C)(C)CCO | inactive |  | inactive | 
CN(C)/N=N/c1nc[nH]c1C(N)=O |  | inactive and 34.7 µM (active) | inactive | inactive
